JMJD2A Tudor inh – JMJD2A Tudor domain (human) inhibition | O75164 | AlphaScreen JMJD2A-Tudor / H3K4me3 peptide binding | Potency, µM (doses to about 114 µM), for inactives: at the highest dose activity change, negative = inhibition, most hits filed as inhibitors | 4.4% of 390,000 active; further: on the % scale 0 is the no-effect control and ±100 the full control effect; nearly all actives have a fitted effect of over 50% in size
G9a inh – blocks human histone lysine methyltransferase G9a; G9a H3K9 monomethylation, AlphaScreen, 2 h; Potency, µM (highest dose often 102 µM), for inactives: top-dose activity, negative = inhibition, usual class: inhibitors; 8.8% of 350,000 active; further: on the % scale 0 is the no-effect control and ±100 the full control effect; nearly all actives have a fitted effect of over 75% in size
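AlphaScreen detection with an anti-monomethyl H3K9 antibody quantified product after a 2 h room-temperature reaction containing 500 nM biotinylated H3K9 peptide, 20 µM SAM and 20 nM enzyme, which had been preincubated 15 min with compound.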
PLK1 PBD block – PLK1 (human) polo-box domain binding inhibition; 2.8% of 360,000 active; Potency, µM, inactives show max response, negative = inhibition, hits mostly inhibitors; P53350; Plk1 PBD binding of FITC phosphopeptide, fluorescence polarization; further: series mostly up to about 57 µM; on the % scale 0 is the no-effect control and ±100 the full control effect; nearly all actives have a fitted effect of over 65% in size
BAZ2B block – inhibitors of human BAZ2B bromodomain | Q9UIF8 | AlphaScreen BAZ2B-H3K14Ac peptide displacement | Potency, µM (doses to about 114 µM), inactives show at the highest dose activity change, negative = inhibition, hits mostly inhibitors | 4.4% of 360,000 active; further: on the % scale 0 is the no-effect control and ±100 the full control effect; nearly all actives have a fitted effect of over 60% in size
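Inhibition is scored as reduced AlphaScreen emission. The BAZ2B/b-H3(5-23)K14Ac complex (50 nM each) in PBS pH 7.4, 0.01% Tween-20 meets compound (up to 110 uM) for 30 min at RT before bead addition.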
HP1b chromo inh – blocks HP1-beta chromodomain binding to methylated histone tails; P83916; AlphaScreen HP1-beta / biotin-H3K9me3 peptide binding; Potency, µM (highest dose often 114 µM), without a hit: top-dose activity change, negative = inhibition, hits mostly inhibitors; 0.56% of 390,000 active; AID 540317; further: nearly all actives have a fitted effect of over 70% in size
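HP1-beta protein (50 nM final) preincubated 30 min at room temperature with biotinylated H3(1-18)K9me3 peptide (50 nM) in PBS pH 7.4, 0.01% Tween-20, then compound added for 30 min. AlphaScreen streptavidin donor/nickel chelate acceptor beads (10 ug/mL final), 30 min dark, luminescence read.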
VDR inhibitor – inhibitors of human vitamin D receptor. VDR-SRC2-3 peptide fluorescence polarization, 2 h. AID 504847. P11473. 0.93% of 400,000 active. Potency, µM, for the others: max response, negative = inhibition, most hits filed as inhibitors; further: on the % scale 0 is the no-effect control and ±100 the full control effect
Target sequence (P11473 whole entry, looked up): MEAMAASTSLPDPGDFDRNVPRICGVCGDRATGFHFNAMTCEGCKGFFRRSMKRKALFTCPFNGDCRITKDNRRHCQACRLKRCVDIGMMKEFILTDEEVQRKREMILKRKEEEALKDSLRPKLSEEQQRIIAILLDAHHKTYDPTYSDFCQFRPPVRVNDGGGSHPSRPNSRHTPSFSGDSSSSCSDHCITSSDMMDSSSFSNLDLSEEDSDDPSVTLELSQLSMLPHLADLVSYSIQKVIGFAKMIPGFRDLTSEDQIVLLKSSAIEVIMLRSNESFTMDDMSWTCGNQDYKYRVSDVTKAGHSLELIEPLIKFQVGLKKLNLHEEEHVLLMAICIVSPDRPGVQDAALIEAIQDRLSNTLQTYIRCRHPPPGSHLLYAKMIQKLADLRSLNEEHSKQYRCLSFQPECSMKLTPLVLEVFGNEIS
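The screen uses fluorescence polarization to detect compounds that interfere with recruitment of the SRC2-3 coactivator peptide to VDR; plates are read after 2 h at room temperature.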
An asterisk follows results filed as active; ? = inconclusive; nt = no result given; [ ] = another dose, or the depositor's remark. In the library only some 11% were active in any assay of this set; here they are far more common. The call rests on the fitted dose curve; in most records, active means well fitted curve in the direction sought with a large enough effect; inconclusive means small, poorly fitted or top-dose-only effect, or another doubt; inactive means no such curve, though single readings can be large; an effect the other way counts as inactive or inconclusive. Potency means the concentration at half of the fitted maximal effect.

SMILES	JMJD2A Tudor inh	G9a inh	PLK1 PBD block	BAZ2B block	HP1b chromo inh	VDR inhibitor
COc1ccc(NC(=S)NC23CN4CN(CN(C4)C2)C3)c(OC)c1	-31%	?	-14%	-7%	-4%	-1%
N#Cc1nc(-c2ccc(Cl)cc2)oc1NCc1ccco1	-8%[11.4 µM]	-8%[12.7 µM]	27µM*	-31%	-31%	-11%
Cc1nn(S(=O)(=O)c2ccc(C(C)C)cc2)c(C)c1S(=O)(=O)N1CCCCC1	-15%	-39%[59 µM]	nt	-23%	22%[57 µM]	4%
O=C(O)c1cccc(N/N=C/c2ccc(-c3ccccc3)cc2)c1	-29%	25µM*	?	nt	15%	-16%
CCCOc1ccc(-c2nonc2NC(=O)COc2ccc(C)cc2)cc1OCCC	7%	2%[59 µM]	nt	1%	23%	14%
Cc1cc(C)n(-c2ccc(C(=O)N3CCN(S(=O)(=O)c4ccc(OC(F)(F)F)cc4)CC3)cc2)n1	nt	nt	1%	nt	nt	nt
CC(=O)Nc1ccc(C2=NN(C)C(=NCc3ccccc3)SC2)cc1	45µM*	?	30µM*	nt	-11%	-16%
Cn1c(=O)c2c(nc(N3CCCCCC3)n2CC(O)COc2ccccc2)n(C)c1=O (stereo not drawn)	?	10%[0.0925 µM]	3µM*	-4%	?	?
Cc1c(O)c2ccccc2n(-c2ccccc2)c1=O	-1%	nt	0%	nt	12%	-5%
Cc1cccc2sc(NNC(=O)c3ccc4c(c3)OCCO4)nc12	?	10µM*	-16%	?	6%	1%
Cc1ccc2c(=O)[nH]c(Cc3ccccc3C(=O)O)nc2c1	-2%	10%[12.7 µM]	-15%	-8%	35%	-9%
CCc1cc(=O)n2[nH]c(-c3ccccc3)c(-c3ccccc3)c2n1	-9%	16%	-10%	12%	38%	4%
CCOC(=O)C1=CCN(S(=O)(=O)c2ccccc2C)C1c1cccc(Br)c1 (stereo not drawn)	nt	nt	8%	nt	nt	nt
N#C/C(=C\c1c(Oc2ccc(Cl)cc2)nc2ccccn2c1=O)C(=O)NC1CCS(=O)(=O)C1 (stereo not drawn)	-29%	-24%	-11%	-9%	-12%	50µM*
COc1cc(/C=N/Nc2ccc3ccccc3c2)ccc1OC(=O)c1ccco1	-15%	7.9µM*	?	-35%	17%	16%
CCOC(=O)C1=C(C)NC(=NC)SC1c1ccccc1 (stereo not drawn)	?	2%	21µM*	-25%	-18%	-4%
CC(=O)NNC(=O)CN1C(=O)/C(=C/c2ccccc2)SC1=S	-27%	27%[59 µM]	-11%	-7%	37%	-1%
Cc1ccc(OCCC(=O)OCC(=O)Nc2ccc(N3CCOCC3)cc2)cc1	-14%	?	-4%	8%	12%	7%
COC(=O)c1sc(NC(=O)Cc2cccs2)nc1C	-9%	28µM*	-5%	-3%	11%	6%
CCOC(=O)c1[nH]c(CN2CCN(c3ccc(OC)cc3)CC2)c(C(=O)OCC)c1C	50µM*	22µM*	-2%	14µM*	45µM*	-11%
O=C1Nc2ccc(Cl)cc2[C@@](C#CC2CC2)(C(F)(F)F)O1	nt	-8%[59 µM]	nt	2%	nt	nt
Cc1ccc2c(c1)C1CN(C)CCC1N2Sc1ccccc1[N+](=O)[O-] (stereo not drawn)	32µM*	?	-22%	16µM*	?	-12%
COc1ccc(NC(=S)N(CCc2c(C)[nH]c3ccc(C)cc23)Cc2ccco2)cc1	?	79µM*	0%	?	-10%	-1%
C/C=C(\C)C(=O)NNC(=O)c1sc(-c2ccccc2)nc1C	-1%	16%	-4%	0%	40%	-4%
CCc1ccc([C@@H]2CC=C(C(=O)O)[C@H](c3ccc(C(C)(C)C)cc3)N2S(=O)(=O)c2ccc(C)cc2)cc1	?	nt	24µM*	nt	11%	-24%
O=C(CSc1ncccc1-c1nc2ccccc2[nH]1)N1CCN(c2ccccc2F)CC1	-28%	-45%	-11%	-8%	24%	36%
COC(=O)c1ccc(C(=S)N2CCCCC2)cc1	-5%	21%[12.7 µM]	-12%	-15%	26%	35%
